This note sets out measurements from PubChem BioAssay.

The nature of assay [1]: yeast TOR pathway RPL19A-GFP modulators, primary screen, cell-based, S. cerevisiae, multiplex flow cytometry (AID 1862; in the data active = percent of DMSO control GFP below about 86%;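 also: lower values mimic rapamycin by blocking the RPL19A rise seen in DMSO cells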). The following applies: S. cerevisiae RPL19A-GFP strain, flow cytometry fluorescence, 3 h; at 10 µM; stronger effect = lower value.
Assay [2] in a line: modulators of CIT2-GFP expression in yeast, primary screen, S. cerevisiae, GFP fusion, multiplex flow cytometry (AID 1870;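 active = percent response above a set limit, the screen-wide mean plus 3 SD, cut at about 130% in these data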;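 also: barcoded CIT2-GFP strain pooled with four other GFP strains with rapamycin as positive control; median GFP fluorescence per well over plate mean of DMSO wells so 100% = DMSO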). The following applies: 3 h, at 10 µM, stronger effect = higher value.
A short description of assay [3]: modulators of LAP4-GFP expression in yeast, primary screen, S. cerevisiae, multiplex flow cytometry (AID 1873;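 active = GFP signal, as percent of the solvent control, above the screen mean plus 3 SD, about 149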). The note with it: 3 h, at 10 µM, stronger effect = higher value.
Assay [4] in a line: inhibitors of CD8+ T cell-vesicle binding, pilot screen, LFA-1/ICAM-1 modulator project, MLPCN validation set, flow cytometry (AID 2523;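 active = response below a set limit, under 55% cells CD8-positive and vesicle-bound, and CD8 cells' 90th-percentile brightness under 279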;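 as to vesicle binding response: mean PE anti-B7-1 fluorescence of CD8+ cells relative to row control; 100% = QL9-loaded vesicles with DMSO vehicle in the same plate row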). The following applies: 2C mouse CD8+ T cells, at 7 µM, stronger effect = lower value; double positive events: measured here: CD8+/vesicle+ event percentage.
Assay [5] concerns the target Integrin beta-1 (Homo sapiens) + Integrin alpha-4 (Homo sapiens) (UniProt P13612+P05556). In words: inhibition of HUTS-21 binding to VLA-4, pilot screen, VLA-4 allosteric modulator project, U937 cells, HUTS-21 mAb, flow cytometry, validation set (AID 2674;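 active = inhibition above 50%, about 3 SD of the validation set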;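 also: antibody binding induced by the VLA-4 ligand LDV present at three times its Kd; 0% = LDV ligand with antibody and no compound and 100% = antibody without LDV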). The note with it: HUTS-21 LIBS mAb binding, at 6.7 µM, stronger effect = higher value.
The nature of assay [6]: superoxide lowering in aged yeast cells, pilot screen, validation compound set (AID 2706;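 active = superoxide response below 65% of plate, a cut near 3 SD across the whole screen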;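 also: yeast exposed to compound for one week at 30 degrees C before staining; 100% = mean of all compound wells on the same plate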). The following applies: S. cerevisiae aging, superoxide DHE fluorescence; at 10 µM; stronger effect = lower value.
The target in assay [7] is Beta-adrenergic receptor kinase 1 (Homo sapiens) (UniProt P25098). In words: GRK2 binders displacing RNA aptamer, biochemical, validation, human GRK2, bead flow cytometry (AID 488806;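 active = aptamer binding inhibition above 30%, about 3 SD of noise from non-fluorescent compounds; inactive = inhibition at or below 30%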). The following applies: bead-bound GRK2, FAM-aptamer displacement, at 10 µM, stronger effect = higher value.
Assay [8] has as its target AP-2 complex subunit beta (Homo sapiens) (UniProt P63010). Put plainly: inhibitors of arrestin peptide binding to AP2, pilot screen, biochemical, validation set, GST-AP2 beads, flow cytometry (AID 504541;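 active = inhibition above 54%, about 3 SD of non-fluorescent compounds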;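 also: AP2 carries R879A mutation and is captured from E. coli lysate; bead-bound FITC arrestin peptide fluorescence measuring arrestin peptide binding to AP2; 0% = DMSO wells and 100% = excess unlabeled arrestin peptide control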). The following applies: FITC arrestin peptide, at 10 µM, stronger effect = higher value.
Assay [9] is described as follows: yeast V-ATPase proton transport modulators, S. cerevisiae, pHLuorin, HTS validation (AID 504600; in the data active = response above about 15%;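 also: plate controls were DMSO for no effect and reference compound for full effect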). The note with it: S. cerevisiae pHLuorin cytosolic pH, at 10 µM, stronger effect = higher value.
For assay [10], the system named is anti-desmoglein-3 scFv antibody binding to human DSG3. Put plainly: inhibitors of anti-DSG3 scFv binding to DSG3, pilot screen, biochemical, validation compound set, bead-based, flow cytometry (AID 588368;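 active = binding below the plate cutoff, the plate median minus 3 SD, with a reading above zero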;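 also: signal is the median channel fluorescence of bead-bound GFP antibody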). The following applies: Protein G beads, DSG3-Fc, scFv-GFP binding, at 10 µM, stronger effect = lower value.
For assay [11], the system named is Botulinum neurotoxin type F light chain protease (Clostridium botulinum). In words: Botulinum neurotoxin type F light chain protease inhibition, multiplex microsphere flow cytometry, validation set (AID 588459). The following applies: multiplex microsphere protease substrate cleavage assay, at 10 µM, stronger effect = higher value.
The target in assay [12] is Botulinum neurotoxin type A (Clostridium botulinum) (UniProt P0DPI0). In words: BoNT/A light chain protease inhibitors, biochemical, multiplex microsphere flow cytometry, validation set (AID 588460). The following applies: at 10 µM, stronger effect = higher value.
The target in assay [13] is Lethal factor (Bacillus anthracis) (UniProt P15917). Put plainly: Lethal factor protease inhibitors, Bacillus anthracis, multiplex microsphere cleavage assay, validation set (AID 588461). The following applies: flow cytometry, at 10 µM, stronger effect = higher value.
Assay [14] in a line: inhibitors of fungal efflux pumps CDR1, CDR2, MDR1, pilot screen, validation compound set, multiplex, phenotypic (AID 588506;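 active = efflux inhibition above 0.42, the validation set average plus 4 SD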;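 also: Nile Red retained in cells so higher fluorescence means more efflux inhibition; 0 = negative control wells and 1 = enniatin B 25 µM full block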). The note with it: S. cerevisiae pump-expressing triplex, Nile Red efflux flow cytometry; at 10 µM; stronger effect = higher value.
The target in assay [15] is ATP-binding cassette sub-family B member 6 (Homo sapiens) (UniProt Q9NP58). In words: ABCB6 transporter inhibitors, pilot screen, K562-ABCB6 cells, flow cytometry, validation set (AID 588550;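 active = inhibition above the screen-wide mean plus 3 SD, about 51%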;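 also: 0% = DMSO wells and 100% = benzethonium chloride 70 µM positive control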). The following applies: K562-ABCB6 porphyrin accumulation, 1 h, at 10 µM, stronger effect = higher value.
Assay [16] in a line: promoters of myeloid differentiation in arrested cells, primary screen, cell-based, GFP/MAC1 double positive, flow cytometry, validation set (AID 588685;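 active = differentiation response of at least 50%, scaled between solvent and reference control, from cells with both markers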;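 also: compound exposure lasts four days before antibody staining and flow analysis; 0% = DMSO wells and 100% = 5 µM fulvestrant positive control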). The note with it: ER-HoxA9 marrow cells, stronger effect = higher value.
Assay [17] concerns the target Beta-2 adrenergic receptor (Homo sapiens) (UniProt P07550). Put plainly: beta2AR agonists driving receptor internalization, pilot screen, cell-based, FAP fluorogen, flow cytometry, validation set (AID 504459;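 active = percent response above 42, roughly 3 SD of non-fluorescent test compounds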;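 also: agonist-driven loss of surface beta2AR via internalization measured by FAP dye flow cytometry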). The note with it: Am2.2-beta2AR cells, FAP surface receptor flow cytometry; at 10 µM; stronger effect = higher value.

Records with an inconclusive call do not appear. The source made the active and inactive calls. Unless noted, no rule for the calls is given here.

Sequence of Beta-adrenergic receptor kinase 1 (Homo sapiens) (P25098 whole entry, looked up): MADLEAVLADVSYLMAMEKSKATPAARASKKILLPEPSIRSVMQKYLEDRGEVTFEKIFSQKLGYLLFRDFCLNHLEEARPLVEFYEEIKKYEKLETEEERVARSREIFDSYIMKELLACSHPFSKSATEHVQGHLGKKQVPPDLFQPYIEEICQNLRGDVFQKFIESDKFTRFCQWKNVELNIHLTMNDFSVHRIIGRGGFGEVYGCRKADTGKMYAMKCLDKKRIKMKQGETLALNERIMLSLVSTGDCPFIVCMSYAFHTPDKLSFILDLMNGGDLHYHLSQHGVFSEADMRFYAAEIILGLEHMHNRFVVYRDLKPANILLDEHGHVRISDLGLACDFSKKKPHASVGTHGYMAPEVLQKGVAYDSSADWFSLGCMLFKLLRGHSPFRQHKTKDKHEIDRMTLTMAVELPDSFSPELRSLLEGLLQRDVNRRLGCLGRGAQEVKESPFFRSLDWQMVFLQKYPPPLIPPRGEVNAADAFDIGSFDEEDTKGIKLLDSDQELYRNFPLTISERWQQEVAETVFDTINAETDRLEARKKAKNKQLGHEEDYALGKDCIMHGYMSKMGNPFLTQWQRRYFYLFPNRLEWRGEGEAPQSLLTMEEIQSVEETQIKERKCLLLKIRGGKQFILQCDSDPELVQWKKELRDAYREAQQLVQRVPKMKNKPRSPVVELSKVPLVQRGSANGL
Sequence of Beta-2 adrenergic receptor (Homo sapiens) (P07550 whole entry, looked up): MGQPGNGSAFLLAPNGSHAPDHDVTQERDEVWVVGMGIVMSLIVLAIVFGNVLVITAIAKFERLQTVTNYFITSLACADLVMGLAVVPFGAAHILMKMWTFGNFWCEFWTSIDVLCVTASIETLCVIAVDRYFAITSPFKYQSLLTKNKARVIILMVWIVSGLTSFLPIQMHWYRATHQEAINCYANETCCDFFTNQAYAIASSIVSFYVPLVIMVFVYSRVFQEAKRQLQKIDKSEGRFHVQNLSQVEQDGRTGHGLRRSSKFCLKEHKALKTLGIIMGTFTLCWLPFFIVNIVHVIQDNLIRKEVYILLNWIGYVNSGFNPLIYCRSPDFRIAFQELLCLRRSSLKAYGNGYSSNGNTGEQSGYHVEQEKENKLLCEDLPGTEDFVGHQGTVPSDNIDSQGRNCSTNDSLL
Sequence of AP-2 complex subunit beta (Homo sapiens) (P63010 whole entry, looked up, one chain of several): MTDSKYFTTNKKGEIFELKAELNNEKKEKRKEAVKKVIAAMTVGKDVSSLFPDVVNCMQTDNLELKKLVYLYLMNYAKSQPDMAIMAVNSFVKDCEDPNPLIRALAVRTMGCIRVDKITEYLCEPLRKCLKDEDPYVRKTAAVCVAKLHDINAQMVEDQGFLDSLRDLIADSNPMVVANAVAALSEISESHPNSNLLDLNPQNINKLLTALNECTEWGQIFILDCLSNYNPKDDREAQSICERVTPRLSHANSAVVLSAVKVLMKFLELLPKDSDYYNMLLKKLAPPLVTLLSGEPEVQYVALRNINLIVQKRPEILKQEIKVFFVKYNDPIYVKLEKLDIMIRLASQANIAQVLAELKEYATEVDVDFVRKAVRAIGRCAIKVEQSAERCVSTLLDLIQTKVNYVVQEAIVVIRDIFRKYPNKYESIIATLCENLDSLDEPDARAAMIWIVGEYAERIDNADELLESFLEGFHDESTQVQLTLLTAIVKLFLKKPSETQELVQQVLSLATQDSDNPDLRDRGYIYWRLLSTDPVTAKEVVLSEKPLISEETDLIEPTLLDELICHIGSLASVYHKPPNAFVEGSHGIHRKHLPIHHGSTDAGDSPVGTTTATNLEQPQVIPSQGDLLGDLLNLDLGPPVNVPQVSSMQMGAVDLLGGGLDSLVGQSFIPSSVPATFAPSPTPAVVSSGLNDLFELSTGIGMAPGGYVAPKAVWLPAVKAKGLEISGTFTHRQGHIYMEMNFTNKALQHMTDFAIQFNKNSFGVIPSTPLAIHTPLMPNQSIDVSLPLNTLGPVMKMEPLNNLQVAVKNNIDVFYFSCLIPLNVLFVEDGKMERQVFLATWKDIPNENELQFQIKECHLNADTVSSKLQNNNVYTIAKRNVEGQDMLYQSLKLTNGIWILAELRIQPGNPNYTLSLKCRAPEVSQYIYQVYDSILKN
Sequence of Botulinum neurotoxin type A (Clostridium botulinum) (P0DPI0 whole entry, looked up): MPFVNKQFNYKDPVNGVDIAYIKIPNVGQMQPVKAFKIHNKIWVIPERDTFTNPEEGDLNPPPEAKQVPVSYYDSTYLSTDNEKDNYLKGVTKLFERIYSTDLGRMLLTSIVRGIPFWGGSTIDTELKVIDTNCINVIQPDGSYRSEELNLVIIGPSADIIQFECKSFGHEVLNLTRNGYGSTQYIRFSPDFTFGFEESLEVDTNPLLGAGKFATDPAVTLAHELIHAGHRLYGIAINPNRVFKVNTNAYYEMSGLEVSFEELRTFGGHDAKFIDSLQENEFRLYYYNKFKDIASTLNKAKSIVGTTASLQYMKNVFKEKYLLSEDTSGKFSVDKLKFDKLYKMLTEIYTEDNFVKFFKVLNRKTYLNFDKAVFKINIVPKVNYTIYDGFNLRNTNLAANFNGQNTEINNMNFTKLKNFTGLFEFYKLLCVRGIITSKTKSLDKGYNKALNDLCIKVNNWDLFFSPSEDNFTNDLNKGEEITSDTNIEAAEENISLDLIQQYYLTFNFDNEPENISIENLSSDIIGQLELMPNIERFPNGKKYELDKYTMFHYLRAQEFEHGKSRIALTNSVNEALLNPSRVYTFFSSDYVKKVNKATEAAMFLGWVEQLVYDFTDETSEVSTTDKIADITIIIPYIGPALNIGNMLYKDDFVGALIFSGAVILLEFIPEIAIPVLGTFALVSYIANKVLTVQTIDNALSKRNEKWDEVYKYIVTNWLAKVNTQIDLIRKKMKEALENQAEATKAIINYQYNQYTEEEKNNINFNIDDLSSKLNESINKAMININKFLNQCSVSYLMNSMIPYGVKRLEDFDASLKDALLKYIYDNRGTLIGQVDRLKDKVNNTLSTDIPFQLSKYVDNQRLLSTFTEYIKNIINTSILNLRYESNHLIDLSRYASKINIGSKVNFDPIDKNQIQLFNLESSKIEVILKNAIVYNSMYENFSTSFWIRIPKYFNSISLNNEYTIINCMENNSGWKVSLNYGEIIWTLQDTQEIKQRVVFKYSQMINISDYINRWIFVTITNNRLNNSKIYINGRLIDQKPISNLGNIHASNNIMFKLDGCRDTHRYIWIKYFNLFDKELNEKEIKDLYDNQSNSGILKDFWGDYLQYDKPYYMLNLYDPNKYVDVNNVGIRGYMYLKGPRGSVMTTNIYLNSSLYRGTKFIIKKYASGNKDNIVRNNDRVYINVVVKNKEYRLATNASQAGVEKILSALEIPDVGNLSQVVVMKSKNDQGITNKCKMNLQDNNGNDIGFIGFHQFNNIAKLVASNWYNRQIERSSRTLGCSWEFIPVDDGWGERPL
Sequence of Lethal factor (Bacillus anthracis) (P15917 whole entry, looked up): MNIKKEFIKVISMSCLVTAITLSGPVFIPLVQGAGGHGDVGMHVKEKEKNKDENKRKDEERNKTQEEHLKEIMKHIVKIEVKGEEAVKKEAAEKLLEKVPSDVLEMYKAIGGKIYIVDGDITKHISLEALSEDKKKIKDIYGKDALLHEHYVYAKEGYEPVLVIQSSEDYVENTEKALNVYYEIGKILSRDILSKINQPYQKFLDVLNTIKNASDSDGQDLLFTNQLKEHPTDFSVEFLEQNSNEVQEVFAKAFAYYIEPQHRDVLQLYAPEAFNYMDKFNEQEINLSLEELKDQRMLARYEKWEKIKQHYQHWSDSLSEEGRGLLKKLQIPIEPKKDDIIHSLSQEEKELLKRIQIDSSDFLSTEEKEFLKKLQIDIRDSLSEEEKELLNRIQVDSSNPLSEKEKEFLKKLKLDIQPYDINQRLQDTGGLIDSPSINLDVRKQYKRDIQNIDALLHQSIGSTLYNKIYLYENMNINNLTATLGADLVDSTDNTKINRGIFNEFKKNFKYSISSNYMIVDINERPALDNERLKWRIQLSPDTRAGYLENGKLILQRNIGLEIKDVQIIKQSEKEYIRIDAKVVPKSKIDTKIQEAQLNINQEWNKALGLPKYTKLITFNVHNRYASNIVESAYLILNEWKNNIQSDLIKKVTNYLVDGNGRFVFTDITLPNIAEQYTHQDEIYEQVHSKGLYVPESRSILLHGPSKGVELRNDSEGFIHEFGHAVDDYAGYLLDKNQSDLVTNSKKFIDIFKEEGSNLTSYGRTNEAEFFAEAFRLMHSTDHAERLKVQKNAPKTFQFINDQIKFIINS
Sequence of ATP-binding cassette sub-family B member 6 (Homo sapiens) (Q9NP58 whole entry, looked up): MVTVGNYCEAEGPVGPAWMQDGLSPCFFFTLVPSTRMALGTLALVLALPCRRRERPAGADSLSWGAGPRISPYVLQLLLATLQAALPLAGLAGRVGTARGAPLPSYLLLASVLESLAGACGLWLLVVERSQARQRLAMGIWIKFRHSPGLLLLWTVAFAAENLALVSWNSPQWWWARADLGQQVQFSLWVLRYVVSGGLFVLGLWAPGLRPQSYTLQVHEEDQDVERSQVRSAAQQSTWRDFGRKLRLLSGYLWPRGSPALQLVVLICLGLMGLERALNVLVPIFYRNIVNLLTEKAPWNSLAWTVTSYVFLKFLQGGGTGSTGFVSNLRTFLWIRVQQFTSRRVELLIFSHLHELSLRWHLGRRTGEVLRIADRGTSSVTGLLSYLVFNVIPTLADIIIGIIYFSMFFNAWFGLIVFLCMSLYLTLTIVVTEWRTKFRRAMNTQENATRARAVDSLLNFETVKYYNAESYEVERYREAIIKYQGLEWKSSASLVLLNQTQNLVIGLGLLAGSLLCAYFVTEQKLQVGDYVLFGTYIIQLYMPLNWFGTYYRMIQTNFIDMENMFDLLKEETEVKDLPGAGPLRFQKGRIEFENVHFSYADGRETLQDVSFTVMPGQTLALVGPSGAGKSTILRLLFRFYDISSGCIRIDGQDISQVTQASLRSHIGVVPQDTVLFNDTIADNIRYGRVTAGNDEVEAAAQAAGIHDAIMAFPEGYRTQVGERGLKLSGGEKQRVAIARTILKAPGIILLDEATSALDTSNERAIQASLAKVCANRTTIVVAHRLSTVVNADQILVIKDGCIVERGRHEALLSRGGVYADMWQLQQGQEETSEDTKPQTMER

Take `CN(C)[C@@H]1C(=O)C(C(N)=O)=C(O)[C@@]2(O)C(=O)C3=C(O)c4c(O)cccc4[C@@](C)(O)[C@H]3[C@H](O)[C@@H]12`: in assay [1], the percent of DMSO control GFP was 102% (inactive). Further, the percent response of DMSO control in assay [2] is 105% (inactive). Further, in [3], the GFP response vs DMSO is 97.4% (inactive). This compound also showed a double positive events in [4] of 56.9%. Besides, in assay [4], the vesicle binding response was 155% (inactive). For the same compound, the inhibition in assay [5] is 6.29% (inactive); in [8], 34.2% (inactive); in assay [11] it was -9.4% (inactive); in assay [12] it was -5.3% (inactive); in assay [13], -12.6% (inactive); in assay [15], 3% (inactive). Further, the superoxide response (% of plate) in assay [6] was 99.8% (inactive). For the same compound, in [7], the aptamer binding inhibition was 26% (inactive). In addition, in assay [9], the response is 4.02% (inactive). In addition, in assay [10], the binding (% of control) is 87.9% (inactive). Further, the efflux inhibition (fraction of control) in [14] was -0.31 (inactive). Moreover, the differentiation response in [16] was -18% (inactive).

As to `C[C@H]1CCC/C=C/C2C[C@H](O)CC2[C@H](O)/C=C/C(=O)O1` (stereo not given in full), in assay [1], the percent of DMSO control GFP is 106% (inactive). For the same compound, the percent response of DMSO control in assay [2] was 99.7% (inactive). Further, the GFP response vs DMSO in assay [3] was 100% (inactive). This compound gave a double positive events in assay [4] of 62.5%. Moreover, the vesicle binding response in assay [4] was 166% (inactive). In addition, the inhibition in [5] is 0.25% (inactive); in [11], 4% (inactive); in [12], -0.8% (inactive); in assay [13] it was 2.7% (inactive); in assay [15] it was 17% (inactive). In [6], the superoxide response (% of plate) is 92.8% (inactive). Besides, in [7], the aptamer binding inhibition is 1% (inactive). Besides, the results for the response in assay [17] and in [9] were 28.3% (inactive) and -4.42% (inactive), respectively. For the same compound, in [10], the binding (% of control) is 85.8% (inactive). In assay [14], the efflux inhibition (fraction of control) was 0.31 (inactive). The differentiation response in [16] was 32% (inactive).

Turning to `Cc1ccc(/C=C2/C(=O)NC(=O)N(C)C2=O)cc1`, the percent of DMSO control GFP in assay [1] is 97.4% (inactive). Also, the percent response of DMSO control in assay [2] was 95.9% (inactive). For the same compound, the GFP response vs DMSO in assay [3] was 97.4% (inactive). Besides, the double positive events in [4] was found to be 53.7%. Besides, in assay [4], the vesicle binding response is 135% (inactive). For the same compound, the inhibition is 20.3% (inactive) in assay [5]; -0.14% (inactive) in assay [8]; 0.6% (inactive) in assay [11]; 1.8% (inactive) in [12]; 6.7% (inactive) in assay [13]; 6% (inactive) in [15]. Besides, the superoxide response (% of plate) in assay [6] was 101% (inactive). The aptamer binding inhibition in [7] was 5% (inactive). The response in assay [9] was -4.11% (inactive). In assay [10], the binding (% of control) is 97.8% (inactive). The efflux inhibition (fraction of control) in [14] is 0.22 (inactive). The differentiation response in assay [16] was -0.2% (inactive).

Take `Cc1cc(Cl)ccc1OC(C)C(=O)O` (stereo not given): the percent of DMSO control GFP in assay [1] was 97.9% (inactive). Moreover, in assay [2], the percent response of DMSO control was 111% (inactive). In addition, the GFP response vs DMSO in [3] was 74.8% (inactive). The double positive events in [4] stood at 58.2%. Moreover, the vesicle binding response in assay [4] was 208% (inactive). For the same compound, the inhibition in assay [5] is -6.15% (inactive); in [8] it was 0.4% (inactive); in assay [11] it was 3.9% (inactive); in assay [12] it was 0.5% (inactive); in assay [15], 9% (inactive). The superoxide response (% of plate) in [6] was 135% (inactive). Moreover, the aptamer binding inhibition in assay [7] was -5% (inactive). The response in assay [17] was -8.83% (inactive); in assay [9] it was 3.15% (inactive). Also, the binding (% of control) in assay [10] is 105% (inactive). For the same compound, in [14], the efflux inhibition (fraction of control) was 0.37 (inactive). The differentiation response in assay [16] was 7.37% (inactive).

As for `CC(C)[C@H]1C(=O)N2CCC[C@H]2[C@]2(O)O[C@](NC(=O)[C@@H]3C=C4c5cccc6[nH]cc(c56)C[C@H]4N(C)C3)(C(C)C)C(=O)N12`, the percent of DMSO control GFP in assay [1] was 99% (inactive). Moreover, the percent response of DMSO control in assay [2] is 102% (inactive). Moreover, the GFP response vs DMSO in assay [3] is 123% (inactive). In addition, the double positive events in [4] came out at 59.8%. Also, the vesicle binding response in [4] was 192% (inactive). The superoxide response (% of plate) in assay [6] was 38.3% (active). In assay [7], the aptamer binding inhibition is 8% (inactive). Besides, the response was -24.6% (inactive) in assay [17] and -7.73% (inactive) in [9]. Also, the inhibition was 3.83% (inactive) in assay [8]; -15.7% (inactive) in [11]; -5% (inactive) in [12]; -64.2% (inactive) in [13]; -96% (inactive) in assay [15]. Further, the binding (% of control) in assay [10] is 105% (inactive). Further, the efflux inhibition (fraction of control) in [14] is 0.25 (inactive). Further, in assay [16], the differentiation response is -2.03% (inactive).
